Structures can show the parent of a compound that is named as a salt.
Tests used:
Assay in all cases: Euclidean distance of Cell Painting phenotypic profile (signed KS, 77 features) to DMSO centroid (dimensionless distance); 5 or 10 uM (library dependent); higher = stronger phenotypic change vs DMSO (phenoactivity)
Conditions in all cases: 48 h
786-O = tested on: 786-O
In short: (§1)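 Stained cells were imaged confocally at 20X with 9 fields per well, after 48 h of exposure to library compounds at 10 or 5 uM (set by library; 0.1% DMSO final). The cells were five cancer lines and a healthy fibroblast line. From the images, Harmony extracted 77 features, each expressed as a signed Kolmogorov-Smirnov statistic relative to same-plate vehicle wells. Phenoactivity is measured as Euclidean distance to the median vehicle profile, using plate-position-corrected, correlation-weighted profiles averaged across replicates at the top dose.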

A549 = tested on: A549
In short: as §1

DU145 = tested on: DU145
In short: as §1

FB = tested on: FB
In short: as §1

HEPG2 = tested on: HEPG2
In short: as §1

OVCAR4 = tested on: OVCAR4
In short: as §1

Row | SMILES | Euclidean distance (786-O) | Euclidean distance (A549) | Euclidean distance (DU145) | Euclidean distance (FB) | Euclidean distance (HEPG2) | Euclidean distance (OVCAR4)
1 | CC(C)COc1ccc(CNC(=O)N(Cc2ccc(F)cc2)C2CCN(C)CC2)cc1 [Pimavanserin] | 4.02 | 4.29 | 3 | 5.4 | 5.24 | 3.47
2 | C[C@]12CCC(=O)C=C1[C@@H]1C[C@@H]1[C@H]1[C@@H]3[C@@H]4C[C@@H]4[C@@]4(CCC(=O)O4)[C@@]3(C)CC[C@@H]12 [Drospirenone] | 0.972 | 0.987 | 0.866 | 0.787 | 0.612 | 0.995
3 | COc1ccc(-c2cc(=S)ss2)cc1 [Anethole trithione] | 1.49 | 1.04 | 1.18 | 1.03 | 0.61 | 1.06
4 | Cc1cc(OCCCS(C)(=O)=O)cc(C)c1-c1cccc(COc2ccc3c(c2)OC[C@H]3CC(=O)O)c1 | 1.05 | 1.02 | 1.26 | 2.38 | 1 | 1.88
5 | CC(C)Cc1ccc([C@@H](C)C(=O)NS(C)(=O)=O)cc1 [Reparixin (Repertaxin)] | 1.16 | 0.942 | 0.933 | 1.09 | 1.25 | 1.04
6 | CNC(=O)c1cc(Oc2ccc(NC(=O)Nc3ccc(Cl)c(C(F)(F)F)c3)c(F)c2)ccn1 [Regorafenib (BAY 73-4506)] | 1.82 | 2.6 | 1.66 | 1.6 | 1.42 | 1.63
7 | Cc1ccc(C(=O)c2cc(O)c(O)c([N+](=O)[O-])c2)cc1 [Tolcapone] | 0.991 | 1.18 | 1.08 | 0.848 | 0.591 | 1.5
8 | O=C(C[S+]([O-])Cc1ccco1)NC/C=C\COc1cc(CN2CCCCC2)ccn1 (stereo not drawn) [Lafutidine] | 0.976 | 1.04 | 1.52 | 1.4 | 2.06 | 1.4
9 | CN(C)C(=O)[C@H](O)[C@H](Cc1ccccc1)NC(=O)c1cc2cc(Cl)ccc2[nH]1 | 0.476 | 0.757 | 0.712 | 1.01 | 1.05 | 0.908
10 | CC1=NN(c2ccccc2)C(=O)C1 [Edaravone] | 1.25 | 1.04 | 0.819 | 0.807 | 1.31 | 1.02
11 | O=C(O)[C@@H](S)[C@@H](S)C(=O)O [Succimer] | 1.49 | 1.41 | 1.53 | 1.35 | 0.53 | 1.55
12 | Cc1ccc(CNc2ncnc3ccc(-c4ccc(CO)o4)cc23)o1 | 1.8 | 1.95 | 1.67 | 1.25 | 2.04 | 1.67
13 | CC(C)Cn1cnc2c(N)nc3ccccc3c21 [Imiquimod] | 0.967 | 1.15 | 0.652 | 0.784 | 0.448 | 0.537
14 | Nc1ccn([C@@H]2O[C@H](CO)[C@@H](O)[C@H]2O)c(=O)n1 [Cytidine] | 1.92 | 0.659 | 1.04 | 0.943 | 1.9 | 1
15 | NCCc1c[nH]cn1 [Histamine 2HCl] | 1.32 | 0.957 | 0.954 | 1.22 | 0.814 | 0.832
16 | CC[C@@]1(O)C(=O)OCc2c1cc1n(c2=O)Cc2cc3cc(O)ccc3nc2-1 [Hydroxy Camptothecine] | 3.83 | 4.01 | 3.99 | 3.74 | 3.55 | 2.89
17 | CC(C)(CCCCCC(O)CCCCCC(C)(C)C(=O)O)C(=O)O | 0.76 | 0.809 | 0.925 | 0.851 | 0.375 | 1.06
18 | N=C(NCCCCCCNC(=N)NC(=N)Nc1ccc(Cl)cc1)NC(=N)Nc1ccc(Cl)cc1 [Chlorhexidine] | 2.05 | 3.54 | 1.97 | 2.12 | 2.92 | 3.25
19 | C[C@H]1O[C@@H](O[C@H]2CC[C@@]3(C)[C@@H](CC[C@]4(C)[C@@H]3C=C[C@]35OC[C@@]6(CCC(C)(C)C[C@H]63)[C@H](O)C[C@]54C)[C@]2(C)CO)[C@H](O)[C@@H](O[C@@H]2O[C@H](CO)[C@@H](O)[C@H](O)[C@H]2O)[C@H]1O [Saikosaponin D] | 2.45 | 2.4 | 5.79 | 1.95 | 4.11 | 2.92
20 | CCCS(=O)(=O)N[C@H]1C[C@@H](N(C)c2ncnc3[nH]ccc23)C1 | 0.905 | 1.03 | 1.02 | 1.03 | 0.71 | 1.17
21 | CN(C)C[C@@H]1CCn2cc(c3ccccc32)C2=C(C(=O)NC2=O)c2cn(c3ccccc23)CCO1 | 3.81 | 3.95 | 4.1 | 3.89 | 3.22 | 4.42
22 | CCc1cnn2c(NCc3ccc[n+]([O-])c3)cc(N3CCCC[C@H]3CCO)nc12 | 3.35 | 2.78 | 3.2 | 3.11 | 2.64 | 3.58
23 | CCOC(=O)C1=C(COCCN)NC(C)=C(C(=O)OC)C1c1ccccc1Cl (stereo not drawn) [Amlodipine Besylate] | 1.08 | 0.672 | 0.871 | 1.18 | 1.64 | 1.07
24 | CCOc1ccc(Cc2cc([C@]34OC[C@](CO)(O3)[C@@H](O)[C@H](O)[C@H]4O)ccc2Cl)cc1 [Ertugliflozin] | 1.45 | 0.762 | 1.22 | 0.862 | 0.465 | 1.23

Row | SMILES | Euclidean distance (786-O) | Euclidean distance (A549) | Euclidean distance (DU145) | Euclidean distance (FB) | Euclidean distance (HEPG2) | Euclidean distance (OVCAR4)
25 | CC(=O)N[C@@H](CS)C(=O)O [Acetylcysteine] | 0.996 | 1.28 | 1.2 | 0.709 | 0.571 | 1.6
26 | CN(C)CC(c1ccc(O)cc1)C1(O)CCCCC1 (stereo not drawn) [Desvenlafaxine] | 0.678 | 0.707 | 0.899 | 0.932 | 0.34 | 1.95
27 | NC(=O)c1ccc(I)c([N+](=O)[O-])c1 [Iniparib (BSI-201)] | 1.06 | 0.758 | 1.44 | 1.31 | 0.803 | 1.14
28 | CC(C)(C)NCC(O)c1cc(O)cc(O)c1 (stereo not drawn) [Terbutaline Sulfate] | 1.21 | 0.707 | 0.835 | 1.27 | 0.547 | 0.825
29 | C[C@@H](OC[C@@]1(c2ccccc2)CC[C@]2(CCC(=O)N2)CN1)c1cc(C(F)(F)F)cc(C(F)(F)F)c1 [Rolapitant] | 1.23 | 1.85 | 1.34 | 1.17 | 1.3 | 1.41
30 | CN1C2CCCC1CC(NC(=O)c1nn(C)c3ccccc13)C2 (stereo not drawn) [Granisetron HCl] | 1.32 | 0.903 | 1.37 | 1.04 | 1.27 | 1
31 | Oc1ccc(Cl)c2cccnc12 [Cloxiquine] | 1.62 | 2.13 | 1.92 | 2.66 | 1.62 | 1.97
32 | COc1cc2nc(N(C)CCCNC(=O)C3CCCO3)nc(N)c2cc1OC (stereo not drawn) [Alfuzosin HCl] | 0.985 | 0.664 | 0.632 | 0.744 | 0.675 | 0.907
33 | CC[C@@H](C)Nc1cc(C(=O)N[C@H]2C[C@H]3CC[C@@H](C2)N3c2ccc(C(=O)C3CC3)cn2)c(C)cc1C(N)=O | 3.1 | 3.1 | 3.17 | 3.15 | 4.37 | 3.3
34 | CCCCC(=O)N(Cc1ccc(-c2ccccc2-c2nnn[nH]2)cc1)[C@H](C(=O)O)C(C)C [Valsartan] | 1.68 | 1.17 | 0.682 | 0.799 | 0.48 | 0.776
35 | CCCNC(C)C(=O)Nc1ccccc1C (stereo not drawn) [Prilocaine hydrochloride] | 0.697 | 0.662 | 0.635 | 0.843 | 0.473 | 0.791
36 | CCCC(CCC)C(=O)O [Divalproex Sodium] | 1.31 | 0.566 | 0.425 | 0.846 | 0.404 | 0.812
37 | CC(C)(CO)[C@@H](O)C(=O)NCCC(=O)NCCSSCCNC(=O)CCNC(=O)[C@H](O)C(C)(C)CO [D-Pantethine] | 1.1 | 1.2 | 0.679 | 1 | 0.969 | 1.35
38 | CCCCCCCCCCCC(=O)O [Lauric Acid] | 1.1 | 0.784 | 1.21 | 1.34 | 0.884 | 0.985
39 | O=C1C[C@@H](c2ccc(O)cc2)Oc2cc(O)cc(O)c21 [Naringenin] | 0.882 | 1.06 | 0.744 | 1.06 | 0.936 | 1.11
40 | Clc1ccc2nsnc2c1NC1=NCCN1 [Tizanidine] | 1.07 | 0.538 | 0.815 | 0.569 | 0.572 | 0.608
41 | C[C@@H](O)[C@H]1C(=O)N2C(C(=O)O)=C(S[C@@H]3CN[C@H](C(=O)N(C)C)C3)[C@H](C)[C@H]12 [Meropenem] | 1.75 | 1.63 | 0.873 | 1.2 | 1.05 | 1.15
42 | CO[C@H]1/C=C/O[C@@]2(C)Oc3c(C)c(O)c4c(O)c(c(/C=N/N5CCN(C6CCCC6)CC5)c(O)c4c3C2=O)NC(=O)/C(C)=C\C=C\[C@H](C)[C@H](O)[C@@H](C)[C@@H](O)[C@@H](C)[C@H](OC(C)=O)[C@@H]1C [Rifapentine] | 1.24 | 0.894 | 1.76 | 1.72 | 2.12 | 1.56
43 | CCOC(=O)n1ccn(C)c1=S [Carbimazole] | 1.03 | 1.11 | 1.2 | 0.945 | 0.319 | 1.09
44 | COc1cccc2c1C(=O)c1c(O)c3c(c(O)c1C2=O)C[C@@](O)(C(=O)CO)C[C@@H]3O[C@H]1C[C@H](N)[C@H](O[C@@H]2CCCCO2)[C@H](C)O1 [Pirarubicin] | 3.6 | 4.43 | 3.47 | 4.28 | 4.37 | 4.83
45 | O=c1cc(-c2ccccc2)oc2cc(O)c(O)c(O)c12 [Baicalein] | 1.38 | 1.65 | 1.25 | 2.7 | 0.918 | 1.08
46 | CN(C)CCCN1c2ccccc2Sc2ccc(Cl)cc21 [Chlorpromazine] | 1.47 | 1.98 | 1.56 | 2.21 | 2.01 | 1.04
47 | CC(C)(C)NC(=O)N[C@H](C(=O)N1C[C@H]2[C@@H]([C@H]1C(=O)NC(CC1CCC1)C(=O)C(N)=O)C2(C)C)C(C)(C)C (stereo partly drawn) [Boceprevir] | 1.48 | 0.973 | 1.59 | 1.13 | 0.545 | 1.45
48 | C[S+]([O-])c1ccc(-c2nc(-c3ccc(F)cc3)c(-c3ccncc3)[nH]2)cc1 (stereo not drawn) | 1.84 | 0.978 | 1.1 | 1.03 | 2.4 | 1.33
